According to PubChem BioAssay AID488856 (Sanford-Burnham Center for Chemical Genomics, 2010):
Screen size: about 1,400 compounds; about 50 (4%) were called active.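 The calls were made as follows: active = mean inhibition across replicates above about 26% (limit read from the data); inactive = the rest.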 These entries were drawn from the full list.

The compounds below were run against Caspase-3 (Homo sapiens) (UniProt P42574) (assay: CASP3 blockers, validation, counterassay for UBE2N polyubiquitination inhibitor project, biochemical, one-dose (AID 488856;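 also: plate controls were DMSO with caspase-3 for no effect and DMSO wells lacking enzyme for full effect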)). Details: Recombinant caspase-3, Caspase-Glo 3/7 luminescence, 60 min; at 20 µM; active compounds read high.
Sequence of Caspase-3 (Homo sapiens) (P42574 whole entry, looked up): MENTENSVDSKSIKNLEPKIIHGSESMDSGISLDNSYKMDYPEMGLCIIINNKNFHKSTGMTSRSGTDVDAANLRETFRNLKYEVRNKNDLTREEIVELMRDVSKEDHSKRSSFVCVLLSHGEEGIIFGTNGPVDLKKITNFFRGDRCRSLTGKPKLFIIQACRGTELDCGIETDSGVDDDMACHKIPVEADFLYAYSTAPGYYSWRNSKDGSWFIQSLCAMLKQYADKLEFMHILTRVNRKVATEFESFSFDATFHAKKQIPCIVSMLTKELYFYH
For `CCCCN(CCCC)CCC(O)c1cc2c(Cl)cc(Cl)cc2c2cc(C(F)(F)F)ccc12` (stereo not given), the inhibition was 3.4% (inactive). For `COc1ccccc1-c1sc2ccccc2c1-c1ccc(C(C)=O)cc1`, the inhibition was 12.1% (inactive). For `Cc1ncc(CO)c(/C=N/NC(=O)c2cccc(S(=O)(=O)N3CCCC3)c2)c1O`, the inhibition was -0.5% (inactive). In the case of `COc1ccc(C(CNC(=O)c2cccc(NS(=O)(=O)c3ccc(C)c(F)c3)c2)N2CCCC2)cc1` (stereo not given), the inhibition is reported as 0.9% (inactive). In the case of `CC(=O)NC(=S)NNC(=O)c1ccc(Br)cc1`, the inhibition is reported as 6.4% (inactive). In the case of `NC(N)=N/N=C/c1ccc(OCc2ccc(Cl)cc2Cl)cc1`, the inhibition is reported as -1.8% (inactive). For `NC[C@H](Cc1ccccc1)NCCc1cc(C(F)(F)F)cc(C(F)(F)F)c1`, the inhibition was -2.6% (inactive). `C#CCOCCOCCOCCNc1nc(N2CCN(C(=O)CCCCCCCCCCNC(=O)[C@H]([C@@H](C)CC)n3cc(CCCCN=C(N)N)nn3)CC2)nc(N2CCN(C(=O)CCCCCCCCCCNC(=O)[C@H](CO)n3cc(CCCSC)nn3)CC2)n1` was tested, and the inhibition was -0.7% (inactive). With `CC(=O)Nc1ccc(NC(=O)c2sc3nc4c(c(-c5ccc(C)cc5)c3c2N)CCC4)cc1` the inhibition was 4.6% (inactive). For `CN1CCN(CCCNC(=O)c2ccc(/C=C3\Oc4ccccc4N(Cc4ccc(Cl)cc4)C3=O)cc2)CC1`, the inhibition was -0.4% (inactive). `CSCCC(NC(=O)c1ccc(Cl)cc1Cl)C(=O)NNC(=O)c1csc(N2CCOCC2)n1` (stereo not given) was tested, and the inhibition was 1.1% (inactive). In the case of `C#CCOCCOCCOCCNc1nc(N2CCN(C(=O)CCCCCCCCCCNC(=O)Cn3cc(CCCCCN)nn3)CC2)nc(N2CCN(C(=O)CCCCCCCCCCNC(=O)[C@H](CO)n3cc(CCCSC)nn3)CC2)n1`, the inhibition is reported as 3% (inactive). With `O=S(=O)(c1ccc(NC(=S)NN=C(C2CC2)C2CC2)cc1)N1CCOCC1` the inhibition was 3.2% (inactive). In the case of `O=c1cc(CO)oc(C(Nc2cccc(C(F)(F)F)c2)c2ccccn2)c1O` (stereo not given), the inhibition is reported as -1.4% (inactive). For `C[C@@H](CN1CCC[C@H]1CN1C(N)=NC[C@@H]1Cc1ccccc1)N1C[C@@H](Cc2ccccc2)N(CCCC2CCCC2)C1=N`, the inhibition was 1.4% (inactive). `CN(C)CC(O)COc1ccc(C(C)(C)c2ccc(OCC(O)CN(C)C)cc2)cc1` (stereo not given) was tested, and the inhibition was 3.6% (inactive). For `S=c1nc2ccccc2c2nc(-c3cccnc3)[nH]n12`, the inhibition was 16% (inactive). In the case of `CCOc1ccc(N(C(=O)c2snc(C(N)=O)c2N)C(C(=O)NCC2CCCO2)c2c[nH]c3ccccc23)cc1` (stereo not given), the inhibition is reported as -4.2% (inactive). With `C#CCOCCOCCOCCNc1nc(N2CCN(C(=O)C([C@@H](C)CC)n3cc(C(N)COC(=O)C(F)(F)F)nn3)CC2)nc(N2CCN(C(=O)[C@H](CCCCN)n3cc(C(N)CC(C)C)nn3)CC2)n1` (stereo not given in full) the inhibition was -1% (inactive). In the case of `COc1ccccc1NC(=O)CSc1nnc(-c2ccoc2C)n1CCc1ccccc1`, the inhibition is reported as -0.3% (inactive). With `CCOC(=O)c1ccc(NC(=O)c2nc[nH]c2C(=O)NCc2ccccc2)cc1` the inhibition was 1.9% (inactive). With `Cc1ccc(NC(=O)c2cnc(SCC(=O)NCC3CCCO3)n(C)c2=O)cc1` (stereo not given) the inhibition was 96.8% (active). `CCN(CC)CCNC(=O)c1ccc(NC(=O)c2cc(-c3ccncc3)nc3ccccc23)cc1` was tested, and the inhibition was -3.4% (inactive). In the case of `COc1ccc(N(C(=O)c2snc(C(N)=O)c2N)C(C(=O)NC2CCCC2)c2ccco2)cc1OC` (stereo not given), the inhibition is reported as -0.3% (inactive). With `CCCOc1ccc(Cl)cc1Nc1nc(NCCO)nc(N2CCCC2)n1` the inhibition was 6.6% (inactive). `Cc1ccc(-c2noc(CCC(=O)Nc3ccccc3N3CCN(C)CC3)n2)cc1` was tested, and the inhibition was -3.5% (inactive). `CC(C)n1cnc2c(Nc3cccc(Cl)c3)nc(N(CCO)CCCO)nc21` was tested, and the inhibition was -1.5% (inactive). `Cn1c(C(=O)NCCCN2CCN(c3cccc(Cl)c3)CC2)cc2c(=O)n(C)c3ccccc3c21` was tested, and the inhibition was 1.8% (inactive). For `CCN(CC)CCC(c1cc(OC)c(OC)c(OC)c1)c1c(OC)cc(OC)c2c(-c3ccccc3)cc(=O)oc12` (stereo not given), the inhibition was -2% (inactive). In the case of `Cc1nc(N2CCN(c3ccccn3)CC2)c2c(C)c(C(=O)Nc3ccc(F)cc3)sc2n1`, the inhibition is reported as -2.6% (inactive). For `C#CCOCCOCCOCCNc1nc(N2CCN(C(=O)[C@H](CCCCN)n3cc([C@@H](N)C(C)CC)nn3)CC2)nc(N2CCN(C(=O)[C@H](Cc3ccc(O)cc3)n3cc([C@@H](N)C(C)CC)nn3)CC2)n1` (stereo not given in full), the inhibition was -3.4% (inactive). In the case of `Cc1ccc(C(C(=O)NCC2CCCO2)N(C(=O)c2snc(C(N)=O)c2N)c2ccc(C(C)C)cc2)o1` (stereo not given), the inhibition is reported as -0.8% (inactive). In the case of `CN(C(=O)CN(CCO)CC(=O)N(C)C(C)(C)Cc1ccccc1)C(C)(C)Cc1ccccc1`, the inhibition is reported as -0.1% (inactive). For `NC(=O)NC(CC(=O)NNC(=O)c1ccccn1)c1ccc(Cl)cc1` (stereo not given), the inhibition was -0.9% (inactive). For `CCN1CCN(CCNC(=O)c2ccc(/C=C3/Sc4ccccc4N(Cc4cccc(C)c4)C3=O)cc2)CC1`, the inhibition was 2.4% (inactive). For `Cc1ccccc1C(=O)OC1OC(=O)C(Cl)=C1Nc1ccccc1` (stereo not given), the inhibition was -0.3% (inactive). With `Cc1c(CN2CCC(CO)(CCOc3ccccc3)CC2)[nH]c2ccc(Cl)cc12` the inhibition was -3.8% (inactive). With `CCOC(=O)N1CCN(C(=O)Cc2ccc(-n3c(=S)[nH]c4ccccc4c3=O)cc2)CC1` the inhibition was -0.5% (inactive). With `CCOC(=O)C1=C(c2ccccc2)O/C(=C(/C(=O)OC)C(F)(F)F)S1` the inhibition was 1.4% (inactive). `CCCCN(C)CCCNC(=O)c1cc(-c2cccs2)nc2ccccc12` was tested, and the inhibition was -3.7% (inactive). `O=C(CCCCCn1c(=O)[nH]c2ccccc2c1=O)NCCc1c[nH]c2ccccc12` was tested, and the inhibition was -2% (inactive). For `CCC(C(=O)NC1CCCC1)N(C(=O)c1snc(C(N)=O)c1N)c1ccc2c(c1)OCCO2` (stereo not given), the inhibition was 1.4% (inactive). `CC1CC(C)(C)n2c(O)c(N=NC(N)=S)c3cccc1c32` (stereo not given) was tested, and the inhibition was -2.8% (inactive). `COc1cccc(Cn2cnc3c([N+](=O)[O-])c(C)c(C)cc32)c1` was tested, and the inhibition was -0.7% (inactive). For `Cc1ccc(NC2=C(Cl)C(=O)OC2OC(=O)c2ccccc2C)cc1` (stereo not given), the inhibition was 0.6% (inactive). `COc1ccc(C(CNC(=O)c2ccc(S(=O)(=O)Nc3ccccc3F)cc2)N(C)C)cc1` (stereo not given) was tested, and the inhibition was 2.2% (inactive). For `COC(=O)c1cc(-c2cccs2)nc2ccccc12`, the inhibition was -2.9% (inactive). In the case of `COc1ccc(-c2sc3ccccc3c2-c2ccc(OCCN3CCOCC3)cc2)cc1`, the inhibition is reported as 0.1% (inactive). For `C=C1c2c(Cl)ccc(O)c2C(O)=C2C(=O)[C@]3(O)C(O)=C(C(N)=O)C(=O)[C@@H](N(C)C)[C@@H]3[C@@H](O)C12` (stereo not given in full), the inhibition was 1.1% (inactive). In the case of `Cc1cc(C)c(NC(=O)C[N+](C)(C)CC(O)COc2cccc3ccccc23)c(C)c1` (stereo not given), the inhibition is reported as -2.3% (inactive). In the case of `CCOC(=O)[C@@H]1[C@H]2COc3cc(OC)ccc3[C@H]2N2C(=O)N(c3ccc(F)cc3)C(=O)[C@]12C`, the inhibition is reported as 3.4% (inactive). With `Cc1cccc(OCC(O)CN2CCN(CCN3C(=O)c4cccc5cccc(c45)C3=O)CC2)c1C` (stereo not given) the inhibition was 2.6% (inactive). For `COc1ccc2sc(-c3ccc(S(C)(=O)=O)cc3)c(C#Cc3cncn3C)c2c1`, the inhibition was 0.2% (inactive). In the case of `CC[C@@H](C)[C@@H]1CN([C@@H](C)CN2CCC[C@H]2CN2C(N)=NC[C@H]2C(C)C)C(=N)N1CCc1ccc(Cl)c(Cl)c1`, the inhibition is reported as 2.5% (inactive). In the case of `CN1CCC(CN)(N2CCN(c3ccccc3)CC2)CC1`, the inhibition is reported as -2.2% (inactive). In the case of `CCCCCCCCCCOC(=O)Cn1c(COc2cccc(OC)c2)[n+](C)c2ccccc21`, the inhibition is reported as 3.3% (inactive). For `N#Cc1c(-c2ccc(Cl)cc2)c2c([nH]c1=S)CCCC2`, the inhibition was -1.9% (inactive). In the case of `NC(N)=Nc1nc(-c2ccccc2)c2cc(Cl)ccc2n1`, the inhibition is reported as -2.7% (inactive). In the case of `O=C(CCCCCN1C(=O)c2cccc3cccc(c23)C1=O)NCc1ccco1`, the inhibition is reported as -1.7% (inactive). In the case of `C#CCOCCOCCOCCNc1nc(N2CCN(C(=O)C([C@@H](C)O)n3cc([C@@H](N)CCCCN)nn3)CC2)nc(N2CCN(C(=O)[C@H](CCCCN)n3cc(CN)nn3)CC2)n1` (stereo not given in full), the inhibition is reported as 1.6% (inactive). For `CCN1C(=NCc2ccc(OC)cc2)N[C@@H](CCc2ccccc2)[C@H](C(=O)NCc2ccc(OC)cc2)[C@H]1C`, the inhibition was -3.2% (inactive). For `C#CCOCCOCCOCCNc1nc(N2CCN(C(=O)C(Cc3ccc(O)cc3)n3cc(C(N)CC(C)C)nn3)CC2)nc(N2CCN(C(=O)C(Cc3ccc(O)cc3)n3cc(C(N)C(C)CC)nn3)CC2)n1` (stereo not given), the inhibition was 0.7% (inactive). In the case of `CN(C)c1ccnc2sc3c(=O)n(Cc4ccccc4)cnc3c12`, the inhibition is reported as -2.2% (inactive). In the case of `COc1ccc(/C=N\NC(=O)c2sc(N)nc2C)cc1OC`, the inhibition is reported as 23% (inactive). `CC1CN(C(=O)CCC(=O)NCCCN2CCC(Cc3ccccc3)CC2)c2cc(Cl)ccc2O1` (stereo not given) was tested, and the inhibition was 0.6% (inactive). With `CCCC[C@@H]1CN=C(N)N1CCc1cc(C(F)(F)F)cc(C(F)(F)F)c1` the inhibition was 0.9% (inactive). `Cc1ccc(N(C(=O)c2snc(C(N)=O)c2N)C(C(=O)NCC2CCCO2)c2c[nH]c3ccccc23)cc1` (stereo not given) was tested, and the inhibition was 0.8% (inactive). In the case of `CCOc1ccc2nc(N(CCCN(C)C)C(=O)c3ccc(C(=O)c4ccccc4)cc3)sc2c1`, the inhibition is reported as 3.4% (inactive). `CCN(CC(=O)NCc1cccs1)C(=O)c1cccc(S(=O)(=O)Nc2ccccc2OC)c1` was tested, and the inhibition was -1.4% (inactive). For `Cc1cccc(-n2cnc(C(=O)NNC(=S)Nc3ccccc3)c2)n1`, the inhibition was 0% (inactive). With `O=c1c2c(nc3n1CCCCC3)sc1c(O)cccc12` the inhibition was 77.2% (active). For `c1ccc(C[C@H]2CNCCN2CCC23CC4CC(CC(C4)C2)C3)cc1`, the inhibition was -0.9% (inactive). With `COc1ccc2sc(-c3ccccc3OC)c(-c3ccc(OCCN4CCCC4)cc3)c2c1` the inhibition was -2.6% (inactive). With `CC1(C)Cc2ccccc2-c2[nH]c(=S)[nH]c(=O)c21` the inhibition was 2.3% (inactive). With `CN(C)CCCN(C(=O)c1ccc(S(=O)(=O)N2CCCCCC2)cc1)c1nc2cc3c(cc2s1)OCCO3` the inhibition was 1.4% (inactive). With `O=C(COC(=O)Cn1cnc2ccccc2c1=O)NCc1ccccc1Cl` the inhibition was -0.6% (inactive). With `Cc1cccc(-c2nc3ccc(C(=O)NCCN4CCN(C)CC4)cc3nc2-c2cccc(C)c2)c1` the inhibition was -4% (inactive). With `COc1ccc(-n2nnnc2-c2nc3ccccc3s2)cc1` the inhibition was 85.5% (active). For `CCOC(=O)c1cccc(NS(=O)(=O)c2c(C(=O)N3CCCCCC3)c(C)n(C)c2C)c1`, the inhibition was -2.7% (inactive). `Cc1ccc(C(=O)N/C(=C/c2ccc(-c3cccc([N+](=O)[O-])c3)o2)C(=O)NCCCN(C)C)cc1` was tested, and the inhibition was -0.7% (inactive). For `COc1cccc(N(C(=O)c2snc(C(N)=O)c2N)C(C(=O)NCC2CCCO2)c2c[nH]c3ccccc23)c1` (stereo not given), the inhibition was -8.9% (inactive). In the case of `COc1ccc(-c2nnc3ccc(SCc4ccccc4)nn23)cc1`, the inhibition is reported as -6.5% (inactive). In the case of `CN(C)CCCN(C(=O)c1ccc(S(=O)(=O)N2CCCCCC2)cc1)c1nc2ccc(Br)cc2s1`, the inhibition is reported as 0.1% (inactive). In the case of `COc1ccnc2c1c(=O)n(Cc1cccc(F)c1)c(=O)n2C`, the inhibition is reported as -0.3% (inactive). `OCCNc1nc(Nc2ccc(Cl)c(Cl)c2)nc2ccccc12` was tested, and the inhibition was -0.1% (inactive). With `C#CCOCCOCCOCCNc1nc(N2CCN(C(=O)CCCCCCCCCCNC(=O)[C@H](CCCCN)n3cc(C)nn3)CC2)nc(N2CCN(C(=O)CCCCCCCCCCNC(=O)[C@H](CO)n3cc(CCCSC)nn3)CC2)n1` the inhibition was -3.2% (inactive). For `COc1cccc2sc3cc(NCC[C@@H]4CCCN4C)ccc3c(=O)c12`, the inhibition was 63.1% (active). With `c1ccc2c(CCN3CCNC[C@H]3Cc3cccc4ccccc34)cccc2c1` the inhibition was 5% (inactive). With `O=c1cc(CO)oc(C(Nc2cccc([N+](=O)[O-])c2)c2ccccn2)c1O` (stereo not given) the inhibition was 1.9% (inactive). With `CCOCCCNC(=O)c1cn(CC(C)C)c(=O)c2c1c1ccccc1n2C` the inhibition was -2.3% (inactive).
